Screen size: about 69,000 compounds; about 950 (1.4%) showed an effect of 50% or more. Many of the other results were omitted from the sample, so strong results are more common in it than they were.

The test system of the test is Mycobacterium tuberculosis. The test is described as follows: Cornell M. t heat shock assay. Also: in the data most compounds retested in dose-response had high values. The class given is functional, organism-based. More on the design: dose or concentration left out as unconfirmed.
On to `O=C(O)C(F)(F)F.O=C(c1ccco1)N1CCO[C@@H]2CN(CC3CC3)CC[C@@H]2C1`, for which the “Percent Effect” value is reported as -6.108%.
With `COc1cc(N2C[C@@H]3CC[C@H](C2)N(CC2CCC2)C3=O)ncn1` the figure was -13.86%; with `COc1ccc(C)cc1CNC(=O)C1=NN(c2ccccc2)C(=O)CN1`, 30.82%; with `O=C(O)C(F)(F)F.O=C(O)C(F)(F)F.O=C(O)C(F)(F)F.c1ccc(NCc2cn3c(n2)CN(Cc2cccnc2)CC3)nc1`, 2.185%.
With `Cc1cc(NCCCC(F)(F)F)n2nc(C)cc2n1` the figure was 87.73%; with `Cc1noc(NC(=O)c2ccccc2)n1`, 75.22%.
`CCCN(C(=O)c1ccncc1)c1nc2c(s1)CCc1c-2cnn1C`: the “Percent Effect” value came to 61.93%.
In the case of `Cc1nc(C)n(CC2CCCN2Cc2ncc(C(C)(C)C)o2)n1` (centres undefined) it was 8.269%; in that of `Oc1ccccc1N1CCN(c2ncnc3sc4c(c23)CCNC4)CC1`, -21.81%; in that of `Cc1cnc(CN(C)C2CCN(Cc3nc4ccccc4o3)C2)o1` (centres undefined), -16.63%.
In the case of `Cc1cnn(CC(C)NCc2ccc(OCc3nccn3C)cc2)c1` (centres undefined) it was -7.408%; in that of `CC(C)c1nn(C)c(N(C)C)c1CNC1CCOc2c(F)cccc21.Cl` (centres undefined), 0.8128%.
With `O=C(N[C@H]1COC[C@@H]1N1CCCC1)c1c[nH]nc1C1CCCCC1` the figure was 69.58%; with `O=C(C[S+]([O-])Cc1cccc(Cl)c1)NC1CCCC1` (centres undefined), -6.776%.
Turning to `CN1CCC(c2n[nH]c3ncccc23)C1.O=CO` (centres undefined), the “Percent Effect” value is given as 50.56%.
With `Cc1cnn(CC2CCCCN2Cc2nc(C)c3ccccc3n2)c1` (centres undefined) the figure was 67.77%.
In the case of `CC(=O)N(C)[C@H]1CC[C@]2(CC1)CNC(=O)c1cc(C)ccc1O2` it was 5.316%; in that of `Nc1cc(CCC2CN(Cc3ccc4cc[nH]c4c3)CCO2)ccn1` (centres undefined), -29.21%.
With `CCC[C@]12CN3C[C@](CCC)(CN(C1)C3c1[nH]c(=O)[nH]c(=O)c1C)C2=O` (some centres undefined) the figure was -14.28%; with `Fc1cccc(Cl)c1CNCc1ccccn1`, 50.99%; with `Cc1ccc(CN(CCCN2CCOCC2)Cc2cncn2C)o1.O=C(O)CC(O)(CC(=O)O)C(=O)O`, 7.314%.
Consider `O=C(CCC(=O)N1CCC(c2noc3cc(F)ccc23)CC1)NC1CC1`, for which the “Percent Effect” value is recorded as 83.45%.
With `COc1ccc(CN(Cc2cncn2C)CC2CCCO2)cc1OC.O=C(O)CC(O)(CC(=O)O)C(=O)O` (centres undefined) the figure was -6.379%; with `Cc1cnn(CC2CCCCN2CC(=O)Nc2nncs2)c1` (centres undefined), 18.17%.
For the compound `Cc1ccoc1C(=O)N1CC[C@@H]2CN(C3CCOCC3)CCO[C@@H]2C1.O=C(O)C(F)(F)F`, the “Percent Effect” value was 6.269%.
In the case of `O=C(O)C(F)(F)F.c1cnc(NCc2nnn3c2CN(Cc2ccco2)CCC3)nc1` it was -16.16%; in that of `CC(=O)c1ccc(NC(=O)c2ccc3c(c2)C2(CCCCC2)CN3)cc1.O=C(O)C(F)(F)F`, 36.54%; in that of `Cc1cccnc1N1CC2(CCN(Cc3cccnc3)C2)C1.O=C(O)C(F)(F)F.O=C(O)C(F)(F)F.O=C(O)C(F)(F)F`, -27.63%.
Take `COCC(=O)NC1CC2(CCN(CCN(C)C)CC2)c2ccccc21` (centres undefined): the “Percent Effect” value worked out at 10.28%.
As to `Cn1cc(CN2CCCC23CCN(C(=O)c2ccccc2)CC3)cn1.O=C(O)C(F)(F)F`, the “Percent Effect” value is -27.87%.
With `CC(C)c1nc2c(n1C)CCN(Cc1nc(-c3ccsc3)no1)C2` the figure was 103.5%; with `CC(=O)Nc1ccc(OCc2noc(C(=O)N3CCCCC3)n2)cc1`, 65.04%; with `COCCN1CCCn2c(nc(Cn3cncn3)cc2=O)C1.O=C(O)C(F)(F)F`, 17.08%.
In the case of `NCCc1nc(N(Cc2cncs2)C2CC2)c2ccccc2n1` it was -30.71%.
With `Cc1nc(C(Cc2ccsc2)NC(=O)CCN2CCOCC2)sc1C` (centres undefined) the figure was 3.097%.
For the compound `Cc1nc(N2CCCC2)nc2c1CCN(Cc1nccn1C)CC2.O=C(O)C(F)(F)F`, the “Percent Effect” value is -10.58%.
With `CN(C)c1ccc(CNCc2cnc(N3CCOCC3)nc2)cn1.Cl` the figure was -4.55%; with `O=C(NCC(O)c1ccc(F)c(F)c1)c1ccccc1F` (centres undefined), -2.812%; with `COc1c(CNC(c2ccccc2F)c2nccn2C)c(C)nn1C` (centres undefined), -25.27%.
With `Cc1ccccc1CS(=O)(=O)c1nnc(C(C)NC(=O)OC(C)(C)C)o1` (centres undefined) the figure was 89.48%.
With `CO[C@H]1CN(C(=O)c2ccccn2)[C@@H]2CCCO[C@H]12.O=C(O)C(F)(F)F` the figure was 0.07759%; with `Cc1ccc(CN2Cc3nnn(C)c3C(COCc3ccccn3)C2)s1.O=C(O)C(F)(F)F.O=C(O)C(F)(F)F` (centres undefined), -10.17%.
Turning to `CC(=O)N1N=C(c2ccco2)OC1C(=O)N(C)CCc1ccccc1` (centres undefined), the “Percent Effect” value was -2.033%.
As for `O=C(O)C(F)(F)F.O=C(c1cccs1)N1C[C@@H]2OCCN(CC3CCCO3)[C@@H]2C1` (some centres undefined), the “Percent Effect” value is on record as -25.16%.
With `COCCN1C[C@@H]2[C@@H](OC)CCN(Cc3ccsc3)[C@@H]2C1.O=C(O)C(F)(F)F.O=C(O)C(F)(F)F`, the “Percent Effect” value was -56.24%.
In the case of `CCc1noc(CN2C[C@H]3CC[C@@H]2CN(C2Cc4ccccc4C2)C3)n1` it was 18.74%.
With `O=C(O)C(F)(F)F.O=C(O)C(F)(F)F.c1cncc(CN2CCc3ncnc(C4CCOC4)c3CC2)c1` (centres undefined) the figure was -9.628%; with `O=C(O)C(F)(F)F.O=C(c1ccc[nH]1)N1CCn2cc(Cn3cccn3)nc2C1`, -0.1806%; with `O=C(O)C(F)(F)F.O=C(O)C(F)(F)F.O=C(O)C(F)(F)F.c1ccc(CN2CC[C@]3(C[C@@H](Oc4ccccn4)CO3)C2)nc1`, -28.12%.
With `Cc1ccc(N2CCC3(CCN(C(=O)c4ccsc4)C3)CC2)nn1.O=C(O)C(F)(F)F` the figure was -20.48%; with `CN1CC[C@@H]2OC[C@H](C(=O)N(C)Cc3ccccn3)C[C@@H]2C1.O=C(O)C(F)(F)F.O=C(O)C(F)(F)F`, 42.17%; with `COCC(C)N1CCc2onc(-c3ccc(C(F)(F)F)cc3)c2C1` (centres undefined), 16.68%.
In the case of `CCN(CC)C1CCN(C(=O)c2cc3cc(C)cc(C)c3nc2C)CC1.Cl`, the “Percent Effect” value stood at 6.865%.
In the case of `Cc1nc2c(c(N3CCN(c4ncccc4C(N)=O)CC3)n1)CCNC2` it was 6.854%; in that of `COCCN1CCN(c2ccc3ccc(C(=O)NC4CC4)cn23)CC1`, -14.38%; in that of `CCn1ccnc1CN1CCCC1Cn1cc(C)cn1` (centres undefined), 89.45%.
With `Cl.NCC1CCC(c2c(C(=O)NCCO)sc3ccccc23)CC1` (centres undefined) the figure was 85.23%; with `O=C(Nc1c(N2CCCC2)cccc1N1CCCC1)c1cnccn1`, 26.63%; with `N[C@@H]1CCC[C@@H](Oc2ccc(F)cc2Oc2ccccc2)[C@@H]1O`, -7.942%.
`Cc1cc(-c2nccs2)nc(C2CCN(Cc3ccncc3)CC2)n1.Cl`: the “Percent Effect” value was -12.67%.
With `O=C1C[C@H]2CC[C@@H](CN1)N2C(=O)CCc1ccccc1` the figure was 16.33%; with `O=C(O)C(F)(F)F.O=C1CC[C@H]2[C@H](CCN2C(=O)C2CCCO2)N1Cc1cccnc1` (some centres undefined), 1.298%.
In the case of `CCc1[nH]c2c(CNc3nccc(N)n3)cc(F)cc2c1C` it was 15.63%.
Take `CCN(CC)c1ncc(CNC2CCc3ncnn3C2)s1` (centres undefined): the “Percent Effect” value is reported as 0.07548%.
With `Cc1ccc(-c2cc(-c3c(C)nn(CCO)c3C)c(C#N)c(N)n2)cc1` the figure was 10.03%; with `Cn1ccc(C(=O)N2CCCC(c3cc(O)n(C)n3)C2)n1` (centres undefined), -7.619%.
In the case of `CC(C(N)=O)n1nc(-c2cccs2)cc(N)c1=O` (centres undefined) it was 10.66%; in that of `O=C(C1CC=CC1)N1CCC2(CCN(Cc3ccccn3)C2=O)C1.O=C(O)C(F)(F)F` (centres undefined), -18.77%; in that of `Cc1nn(-c2cc(Cl)cc(Cl)c2)c(C)c1CCC(=O)O`, 19.8%.
As for `Cn1cc(CN2CCc3c(nc(-c4ccccn4)[nH]c3=O)C2)cn1`, the “Percent Effect” value is -205.6%.
In the case of `Cc1nc(C)n(CC2CCCN(c3ncnc4sccc34)C2)n1` (centres undefined) it was 24.39%; in that of `O=c1[nH]c(CCN2CCCC2Cn2cccn2)nc2ccccc12` (centres undefined), 50.72%; in that of `Cc1nc(C)n(CC2CCCN(CC(=O)Nc3nncs3)C2)n1` (centres undefined), 11.86%.
In the case of `Cc1nc(Cn2c3c(ccc2=O)CC(NC(C)C)CC3)cs1.O=C(O)C(F)(F)F.O=C(O)C(F)(F)F` (centres undefined) it was 34.33%; in that of `Cl.NC(=O)C1CNCCN1C(=O)COc1ccccc1` (centres undefined), -11.48%; in that of `CCOCCCn1c(NC(=O)c2ccnc(C)n2)nc2ccccc21`, 94.99%.
With `CCn1cc(CNc2ccc(Br)c(OC)c2)cn1` the figure was -14.65%; with `Cc1cc(N(C)C)nc(C2CCNC2)n1.Cl.Cl` (centres undefined), -43.84%; with `CCN(C(=O)c1nc2c(s1)CCCN2Cc1ccccc1)C(C)C`, 52.41%.
As to `Cc1nc(CN2CCCC2Cn2cncn2)nc2ccccc12` (centres undefined), the “Percent Effect” value was found to be 19.17%.
With `O=C(C1CCCc2[nH]ncc21)N1CCCC2(C1)OCCO2` (centres undefined) the figure was 10.11%.
With `COc1ccc(C2CCCCCN2S(C)(=O)=O)cc1` (centres undefined) the figure was -12.37%.
With `Cc1noc(CS(=O)(=O)C(C)C(=O)N(C)c2ccccc2)n1` (centres undefined) the figure was 6.585%; with `O=C(O)C(F)(F)F.c1cnc(N2CCCC3(CCN(CC4CCOC4)CC3)C2)nc1` (centres undefined), -17.62%.
As to `CC(C)CNC(=O)N1CC[C@@H]2CN(Cc3cccnc3)S(=O)(=O)[C@@H]2CC1.O=C(O)C(F)(F)F`, the “Percent Effect” value is listed as 36.35%.
For `Cc1cccc(CN2CCC3(CCN(c4ncccn4)CC3)C2=O)c1.O=C(O)C(F)(F)F`, the “Percent Effect” value is reported as 21.29%.
With `Cc1cc(C(=O)N2CCC3(CC2)CN(CCN(C)C)C(=O)O3)nc(C)n1` the figure was 14.38%; with `COc1ncc(C2(O)CCN(Cc3ccc(F)c(F)c3)CC2)c(OC)n1.Cl`, 2.429%; with `CN(C)c1ncc(-c2cccc(C(N)=O)c2)c(C2CNCCO2)n1.Cl` (centres undefined), -21.53%.

These data come from ChEMBL document CHEMBL3988442, “University of Dundee, Small-Polar-MMV Screening Library” (2021).
